# Measured values from PubChem BioAssay (EPA / NIEHS).
# Activity calls are given as the source filed them. How the source made its calls: active means hit-call score of the fitted dose curve at least 0.9, where 1 is the maximum; inactive means score below 0.9.
# Tests used:
# Conditions in all cases: mRNA level, 48 h; actives raise or lower the signal
# [1] = read-out: Forkhead box O3 (FOXO3), FOXO3 (gene 2309); assay: LTEA_HepaRG_FOXO3: Life Technologies and Expression Analysis (LTEA) Assay for Forkhead box O3 (FOXO3) using HepaRG (AID 2283459)
# Procedure, shortened: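 FOXO3 transcript measured by qRT-PCR (normalized to ACTB, GAPDH, POLR2A) after 48 h exposure of HepaRG cells in serum-free induction medium. Duplicates, eight half-log concentrations up to 100 uM, 0.5% DMSO; gain or loss fitted against DMSO.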
# [2] = read-out: ABC Transporter (ABCB1), ABCB1 (gene 5243); assay: LTEA_HepaRG_ABCB1: Life Technologies and Expression Analysis (LTEA) Assay for ABC Transporter (ABCB1) using HepaRG (AID 2283460)
# Procedure, shortened: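 ABCB1 transcript level measured by TaqMan qRT-PCR against three housekeeping genes after 48 h chemical exposure of differentiated HepaRG cells. Top concentration 100 uM, half-log steps, eight points, 0.5% DMSO vehicle; bidirectional fit relative to DMSO.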
# [3] = read-out: growth arrest and DNA damage 45 (GADD45B), GADD45B (gene 4616); assay: LTEA_HepaRG_GADD45B: Life Technologies and Expression Analysis (LTEA) Assay for growth arrest and DNA damage 45 (GADD45B) using HepaRG (AID 2283461)
# Procedure, shortened: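 qRT-PCR read-out (Fluidigm TaqMan, housekeeping-normalized) of mRNA change in human HepaRG cells after 48 h chemical exposure; 8-point curve, top 100 uM, half-log steps, 0.5% DMSO vehicle; gain or loss fitted relative to DMSO baseline.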
# [4] = read-out: ABC Transporter (ABCC3), ABCC3 (gene 8714); assay: LTEA_HepaRG_ABCC3: Life Technologies and Expression Analysis (LTEA) Assay for ABC Transporter (ABCC3) using HepaRG (AID 2283462)
# Procedure, shortened: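 qRT-PCR read-out of ABCC3 transcript, normalized to three housekeeping genes (ACTB, GAPDH, POLR2A), after 48 h chemical exposure of human HepaRG cells. Eight half-log concentrations, highest 100 uM, in 0.5% DMSO; gain or loss fitted relative to DMSO baseline.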
# [5] = read-out: ABC Transporter (ABCB11), ABCB11 (gene 8647); assay: LTEA_HepaRG_ABCB11: Life Technologies and Expression Analysis (LTEA) Assay for ABC Transporter (ABCB11) using HepaRG (AID 2283463)
# Procedure, shortened: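 ABCB11 transcript levels quantified by TaqMan qRT-PCR against three housekeeping genes after 48 h chemical exposure of HepaRG cultures. Concentrations up to 100 uM in half-log steps, 0.5% DMSO vehicle; both induction and suppression scored.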
# [6] = read-out: ABC Transporter (ABCC2), ABCC2 (gene 1244); assay: LTEA_HepaRG_ABCC2: Life Technologies and Expression Analysis (LTEA) Assay for ABC Transporter (ABCC2) using HepaRG (AID 2283464)
# Procedure, shortened: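 qRT-PCR (TaqMan, Fluidigm array) read-out of ABCC2 mRNA, normalized to three housekeeping genes. Differentiated HepaRG cells were treated 48 h in serum-free induction medium with 8-point half-log series from 100 uM in 0.5% DMSO; curves fitted bidirectionally relative to DMSO.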
# [7] = read-out: Broad substrate specificity ATP-binding cassette transporter ABCG2 (Homo sapiens) (UniProt Q9UNQ0); assay: LTEA_HepaRG_ABCG2: Life Technologies and Expression Analysis (LTEA) Assay for ABC Transporter (ABCG2) using HepaRG (AID 2283465)
# Procedure, shortened: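 ABCG2 transcript was quantified by TaqMan qRT-PCR against three housekeeping genes in HepaRG cells. Cells were treated in duplicate for 48 h across an 8-point half-log series up to 100 uM, with 0.5% DMSO vehicle. Gain or loss versus DMSO was fit.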
# [8] = read-out: ATP-citrate lyase (ACLY), ACLY (gene 47); assay: LTEA_HepaRG_ACLY: Life Technologies and Expression Analysis (LTEA) Assay for ATP-citrate lyase (ACLY) using HepaRG (AID 2283466)
# Procedure, shortened: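 ACLY mRNA quantified by qRT-PCR on Fluidigm arrays against three housekeeping genes, after 48 h chemical treatment of HepaRG cells (top concentration 100 uM, half-log steps, 0.5% DMSO vehicle). Up- or down-regulation fitted relative to DMSO.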
# [9] = read-out: Peroxisomal acyl-coenzyme A oxidase 1 (ACOX1) gene, ACOX1 (gene 51); assay: LTEA_HepaRG_ACOX1: Life Technologies and Expression Analysis (LTEA) Assay for Peroxisomal acyl-coenzyme A oxidase 1 (ACOX1) gene using HepaRG (AID 2283467)
# Procedure, shortened: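 ACOX1 transcript levels were quantified by TaqMan qRT-PCR against three housekeeping genes after 48 h chemical exposure of differentiated human HepaRG cells. Exposure used eight half-log steps topping at 100 uM, 0.5% DMSO vehicle, in duplicate. Bidirectional curve fits were made relative to DMSO.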
# [10] = read-out: Alkaline Phosphatase, Placental (ALPP) gene, ALPP (gene 250); assay: LTEA_HepaRG_ALPP: Life Technologies and Expression Analysis (LTEA) Assay for Alkaline Phosphatase, Placental (ALPP) gene using HepaRG (AID 2283468)
# Procedure, shortened: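 qRT-PCR readout of ALPP mRNA (Fluidigm TaqMan), normalized to ACTB/GAPDH/POLR2A, after 48 h chemical exposure of HepaRG cells; 8-point half-log series, top 100 uM, 0.5% DMSO vehicle. Bidirectional curve fit versus DMSO baseline.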
# [11] = read-out: Bcl-2 (BAD) gene, BAD (gene 572); assay: LTEA_HepaRG_BAD: Life Technologies and Expression Analysis (LTEA) Assay for Bcl-2 (BAD) gene using HepaRG (AID 2283469)
# Procedure, shortened: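 Read-out: qRT-PCR of BAD mRNA, normalized to three housekeeping genes. Human HepaRG cultures got 48 h chemical exposure in 0.5% DMSO, duplicate eight-point half-log series topping at 100 uM. Gain or loss of signal fitted versus DMSO vehicle.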
# [12] = read-out: Bcl-2 (BAX) gene, BAX (gene 581); assay: LTEA_HepaRG_BAX: Life Technologies and Expression Analysis (LTEA) Assay for Bcl-2 (BAX) gene using HepaRG (AID 2283470)
# Procedure, shortened: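 qRT-PCR read-out of BAX mRNA, normalized to three housekeeping genes, after 48 h chemical exposure of human HepaRG cells in serum-free induction medium; eight-point half-log series, top 100 uM, 0.5% DMSO vehicle; bidirectional fit versus DMSO.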
# [13] = read-out: Alpha-fetoprotein (AFP) gene, AFP (gene 174); assay: LTEA_HepaRG_AFP: Life Technologies and Expression Analysis (LTEA) Assay for Alpha-fetoprotein (AFP) gene using HepaRG (AID 2283472)
# Procedure, shortened: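 qRT-PCR (Fluidigm TaqMan) readout of AFP transcript, normalized to three housekeeping genes, fitted bidirectionally against 0.5% DMSO baseline. HepaRG cells received chemicals for 48 h in serum-free induction medium, top concentration 100 uM, half-log steps.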
# [14] = read-out: BCL2L11 (gene 10018); assay: LTEA_HepaRG_BCL2L11: Life Technologies and Expression Analysis (LTEA) Assay for Bcl-2 (BCL2L11) gene using HepaRG (AID 2283473)
# Procedure, shortened: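 HepaRG, 48 h exposure, 8-pt half-log series from 100 uM in 0.5% DMSO, duplicates; qRT-PCR (Fluidigm TaqMan) for BCL2L11, housekeeping-normalized; bidirectional curve fit relative to DMSO baseline.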
# [15] = read-out: Apolipoprotein A-V (APOA5) gene, APOA5 (gene 116519); assay: LTEA_HepaRG_APOA5: Life Technologies and Expression Analysis (LTEA) Assay for Apolipoprotein A-V (APOA5) gene using HepaRG (AID 2283474)
# Procedure, shortened: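 HepaRG, 48 h chemical exposure in serum-free induction medium, 8-pt half-log series (top 100 uM), 0.5% DMSO vehicle, duplicates. Readout: APOA5 mRNA by qRT-PCR, housekeeping-normalized; bidirectional fit vs DMSO baseline.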
# [16] = read-out: Apoptosis regulator Bcl-2 (Homo sapiens) (UniProt P10415); assay: LTEA_HepaRG_BCL2: Life Technologies and Expression Analysis (LTEA) Assay for Bcl-2 gene using HepaRG (AID 2283475)
# Procedure, shortened: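 qRT-PCR read-out (Fluidigm TaqMan) of BCL2 transcript, normalised to three housekeeping genes, after 48 h chemical exposure of HepaRG cells; 8-point half-log series, top 100 uM, 0.5% DMSO vehicle. Gain or loss of signal fitted relative to DMSO baseline.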
# [17] = read-out: Bcl-2 (BID) gene, BID (gene 637); assay: LTEA_HepaRG_BID: Life Technologies and Expression Analysis (LTEA) Assay for Bcl-2 (BID) gene using HepaRG (AID 2283476)
# Procedure, shortened: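 HepaRG, 48 h exposure, 8-pt half-log series, top 100 uM, 0.5% DMSO vehicle, duplicates. Readout: BID mRNA by TaqMan qRT-PCR; housekeeping-normalized; bidirectional curve fit vs DMSO baseline.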
# [18] = read-out: Cytochrome P450 (CYP24A1), CYP24A1 (gene 1591); assay: LTEA_HepaRG_CYP24A1: Life Technologies and Expression Analysis (LTEA) Assay for Cytochrome P450 (CYP24A1) using HepaRG (AID 2283478)
# Procedure, shortened: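 qRT-PCR read-out: CYP24A1 transcript levels normalized to three housekeeping genes, bidirectional curve fits against 0.5% DMSO baseline. Human HepaRG cells treated 48 h with chemicals at eight concentrations from 100 uM in half-log steps.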
# [19] = read-out: adenosine kinase (ADK) gene, ADK (gene 132); assay: LTEA_HepaRG_ADK: Life Technologies and Expression Analysis (LTEA) Assay for adenosine kinase (ADK) gene using HepaRG (AID 2283471)
# Procedure, shortened: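 Following 48 h exposure of HepaRG cells in 0.5% DMSO (top concentration 100 uM, duplicate wells), ADK mRNA induction or suppression was measured by qRT-PCR, normalised to ACTB/GAPDH/POLR2A, and fitted bidirectionally relative to vehicle.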
# [20] = read-out: Caspase-3 (Homo sapiens) (UniProt P42574); assay: LTEA_HepaRG_CASP3: Life Technologies and Expression Analysis (LTEA) Assay for cysteine-aspartic acid protease (CASP3) using HepaRG (AID 2283477)
# Procedure, shortened: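 HepaRG, 48 h exposure, 8 conc. (top 100 uM, half-log steps, duplicate), 0.5% DMSO vehicle; qRT-PCR of CASP3 transcript, housekeeping-normalised (ACTB/GAPDH/POLR2A); bidirectional curve fit vs DMSO baseline.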
# Apoptosis regulator Bcl-2 (Homo sapiens), sequence (P10415 whole entry, looked up): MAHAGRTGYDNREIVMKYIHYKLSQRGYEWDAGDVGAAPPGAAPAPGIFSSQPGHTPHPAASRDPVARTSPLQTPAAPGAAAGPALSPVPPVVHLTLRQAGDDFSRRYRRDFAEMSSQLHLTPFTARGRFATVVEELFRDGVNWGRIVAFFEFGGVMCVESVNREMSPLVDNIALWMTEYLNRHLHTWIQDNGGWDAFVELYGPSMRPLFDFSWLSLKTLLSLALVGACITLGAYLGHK
# Broad substrate specificity ATP-binding cassette transporter ABCG2 (Homo sapiens), sequence (Q9UNQ0 whole entry, looked up): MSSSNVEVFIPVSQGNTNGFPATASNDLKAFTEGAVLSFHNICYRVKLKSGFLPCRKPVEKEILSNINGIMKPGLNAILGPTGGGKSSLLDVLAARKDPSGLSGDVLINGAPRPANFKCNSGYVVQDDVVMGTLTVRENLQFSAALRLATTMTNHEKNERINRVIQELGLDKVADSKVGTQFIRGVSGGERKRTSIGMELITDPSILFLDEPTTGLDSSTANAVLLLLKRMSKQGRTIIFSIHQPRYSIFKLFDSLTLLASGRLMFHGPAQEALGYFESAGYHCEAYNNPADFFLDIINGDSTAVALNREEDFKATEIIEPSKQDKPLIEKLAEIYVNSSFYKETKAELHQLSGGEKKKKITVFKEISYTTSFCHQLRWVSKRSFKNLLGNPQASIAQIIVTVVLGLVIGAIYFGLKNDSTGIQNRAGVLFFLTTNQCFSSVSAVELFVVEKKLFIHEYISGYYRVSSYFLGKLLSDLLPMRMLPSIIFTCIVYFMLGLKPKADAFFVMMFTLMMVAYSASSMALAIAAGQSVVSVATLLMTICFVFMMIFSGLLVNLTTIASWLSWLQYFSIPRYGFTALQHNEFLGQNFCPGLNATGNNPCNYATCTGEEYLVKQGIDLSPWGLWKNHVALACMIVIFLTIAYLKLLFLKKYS
# Caspase-3 (Homo sapiens), sequence (P42574 whole entry, looked up): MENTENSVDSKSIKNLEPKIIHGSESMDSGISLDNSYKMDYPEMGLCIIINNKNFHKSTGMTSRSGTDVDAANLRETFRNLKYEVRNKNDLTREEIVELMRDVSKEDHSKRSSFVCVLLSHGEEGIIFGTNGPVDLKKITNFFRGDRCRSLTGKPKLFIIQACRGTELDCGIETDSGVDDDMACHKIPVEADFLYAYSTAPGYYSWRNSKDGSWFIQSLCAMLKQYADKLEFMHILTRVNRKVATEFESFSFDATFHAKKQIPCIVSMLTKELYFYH
smiles,measurement,setting,value
CC[C@H]1OC(=O)[C@H](C)[C@@H](O[C@H]2C[C@@](C)(OC)[C@@H](O)[C@H](C)O2)[C@H](C)[C@@H](O[C@@H]2O[C@H](C)C[C@H](N(C)C)[C@H]2O)[C@](C)(O)C[C@@H](C)C(=O)[C@H](C)[C@@H](O)[C@]1(C)O,outcome,[1],inactive
same,outcome,[2],inactive
same,outcome,[3],inactive
same,outcome,[4],inactive
same,outcome,[5],inactive
same,outcome,[6],inactive
same,outcome,[7],inactive
same,outcome,[8],inactive
same,outcome,[9],inactive
same,outcome,[10],inactive
same,outcome,[11],inactive
same,outcome,[12],inactive
same,outcome,[13],inactive
same,outcome,[14],inactive
same,outcome,[15],inactive
same,outcome,[16],inactive
same,outcome,[17],inactive
same,outcome,[18],inactive
Cc1[nH]cnc1C[C@H]1CCc2c(C)c3ccccc3n2C1=O,outcome,[1],inactive
same,AC50,[2],68.5 µM (active)
same,AC50,[3],25.2 µM (active)
same,AC50,[4],10.6 µM (active)
same,AC50,[5],22.7 µM (active)
same,AC50,[6],31.3 µM (active)
same,outcome,[7],inactive
same,AC50,[8],75.6 µM (active)
same,AC50,[9],54.4 µM (active)
same,outcome,[10],inactive
same,outcome,[11],inactive
same,AC50,[12],28 µM (active)
same,outcome,[19],inactive
same,AC50,[14],26.6 µM (active)
same,AC50,[15],19.6 µM (active)
same,AC50,[16],24.1 µM (active)
same,outcome,[17],inactive
same,outcome,[20],inactive
same,outcome,[18],inactive
CC(C)=CCCC(C)=CC=O,outcome,[1],inactive
same,outcome,[2],inactive
same,outcome,[3],inactive
same,outcome,[4],inactive
same,outcome,[5],inactive
same,outcome,[6],inactive
same,outcome,[7],inactive
same,outcome,[8],inactive
same,outcome,[9],inactive
same,outcome,[10],inactive
same,outcome,[11],inactive
same,outcome,[12],inactive
same,outcome,[19],inactive
same,outcome,[13],inactive
same,outcome,[14],inactive
same,outcome,[15],inactive
same,outcome,[16],inactive
same,outcome,[17],inactive
same,outcome,[18],inactive
